Experimental data: PubChem BioAssay (NCI)
About 79,000 compounds went through this panel and 15% of them were active in at least one assay; those are over-represented in the sample as a whole. No stated cut-off is given here; in the data, active means growth inhibition above about 70%; inactive means the rest.

Experiments:
[1] = NCI Yeast Anticancer Drug Screen. Data for the rad50 strain (AID 155);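 further: 0% = growth of vehicle-only cultures of the same strain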; details: S. cerevisiae rad50 strain growth inhibition; at 50.0 µM; active compounds read high
How it was run: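 Genetically altered yeast (DNA repair pathway); compound treatment; growth inhibition vs vehicle ctrl.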

[2] = NCI Yeast Anticancer Drug Screen. Data for the mec2-1 strain (AID 157); details: S. cerevisiae mec2-1 strain, at 50.0 µM, active compounds read high
How it was run: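 Cells of the genetically defined mec2-1 yeast strain are incubated with test compound. Inhibition of growth is calculated against vehicle-treated controls.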

[3] = NCI Yeast Anticancer Drug Screen. Data for the sgs1 mgt1 strain (AID 161);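 further: 0% = growth of cultures given vehicle only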; details: S. cerevisiae sgs1 mgt1 strain, at 50.0 µM, active compounds read high
How it was run: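 Genetically altered yeast, compound exposure, growth inhibition relative to vehicle.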

[4] = NCI Yeast Anticancer Drug Screen. Data for the cln2 rad14 strain (AID 165);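 further: 0% = growth equal to vehicle treated cultures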; details: S. cerevisiae cln2 rad14 strain, at 50.0 µM, active compounds read high
How it was run: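 The screen exposed genetically defined yeast (cln2 rad14) to test compounds and scored growth inhibition relative to vehicle-treated controls.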

[5] = NCI Yeast Anticancer Drug Screen. Data for the bub3 strain (AID 167); details: S. cerevisiae bub3 mutant strain, at 50.0 µM, active compounds read high
How it was run: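 Yeast carrying a defined mutation is treated with each compound, and growth is compared with that of vehicle-exposed cells to give inhibition.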

[6] = NCI Yeast Anticancer Drug Screen. Data for the mlh1 rad18 strain (AID 175); details: S. cerevisiae mlh1 rad18 strain growth inhibition; at 50.0 µM; active compounds read high
How it was run: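 Compound-treated yeast growth, normalised to vehicle controls. Strain bears defined DNA repair mutations.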

Measured: growth inhibition

O=C1Nc2cc(F)ccc2C1=O
inactive: [1] 15.5% | [2] 15.1% | [3] 7.95% | [4] 10.7% | [5] 19.6% | [6] 19.4%

CCOC(=O)C1CCCCC1C(=O)OCC (stereo unspecified)
inactive: [1] -1.7% | [2] -15.8% | [3] -7.3% | [4] -3.55% | [5] -28.1% | [6] -26.9%

O=C(O)CCC1CCc2cccc(OCC(=O)O)c2C1=O (stereo unspecified)
inactive: [1] 2% | [2] -4.3% | [3] -16.2% | [4] 23.5% | [5] -4.4% | [6] -11.7%

O=C(NCCN1CCCC1)Nc1ccccc1Cl
inactive: [1] 4.6% | [2] 27.2% | [3] -0.8% | [4] -10.1% | [5] 34.1% | [6] 0.15%

NC(=O)C(=O)N/N=C(\CC1(O)C(=O)Nc2ccccc21)c1ccc2ccccc2c1 (stereo unspecified)
inactive: [1] 17.4% | [2] 16.5% | [3] 7.5% | [4] 48.5% | [5] 35% | [6] 12.1%

COC1CCC(/C(C#N)=C/C2CCC(N(C)C)CC2)CC1 (stereo unspecified)
inactive: [1] 12.9% | [2] 16.2% | [3] 20.9% | [4] 10.6% | [5] 9.85% | [6] 18.6%

O=C(O)CCSCCCCCCCCCCCCSCCC(=O)O
inactive: [1] 16.5% | [2] 18.9% | [3] 18.4% | [4] 18.8% | [5] -3.65% | [6] 25.8%

CCCCCCSc1nc2c([nH]1)c(=O)n(C)c(=S)n2C
inactive: [1] 2.5% | [2] -3.1% | [3] 1.35% | [4] 1.5% | [5] 13.9% | [6] 19.1%

CCN(CC)CCNc1ccc2ncn3c4c(OC)cccc4c(=O)c1c23
inactive: [1] 2.7% | [2] -17.1% | [3] 21.8% | [4] 18.4% | [5] -46.8% | [6] 67.2%

CNC(=S)/C(C(C)=O)=C(\C)Nc1ccccc1
inactive: [1] -0.95% | [2] -5.55% | [3] -8.05% | [4] -32.1% | [5] -14.6% | [6] 15.2%

Nc1ncnc2c1ncn2C1C=COC(CO)C1O (stereo unspecified)
inactive: [1] 4.95% | [2] 1.05% | [3] -6.5% | [4] 2.5% | [5] -28.5% | [6] 20.4%

N#Cc1cc([N+](=O)[O-])ccc1NC(=O)C(=O)C(C(=O)c1ccc2ccccc2c1)C1OCc2ccccc21 (stereo unspecified)
inactive: [1] 11.1% | [2] -6.4% | [3] -2.85% | [4] 36.1% | [5] -8.5% | [6] -9.95%

C/C(=C\c1ccc(F)cc1)C(=O)O
inactive: [1] 20.2% | [2] -0.95% | [3] 0% | [4] 11.2% | [5] 14.9% | [6] 13.8%

NC(=O)NN/C=C(/C=Nc1ccccc1)[N+](=O)[O-]
inactive: [1] 17.4% | [2] 7.35% | [3] 1.2% | [4] 5.35% | [5] 6.55% | [6] 0.95%

CN(C)CCCNc1ccc2nnn3c4ccc(O)cc4c(=O)c1c23
inactive: [1] -4.2% | [2] 1.25% | [3] 0.9% | [4] 0.15% | [5] 2.65% | [6] 19%

CN(C)c1ccc(/C=C2N=C(/C=C\c3ccccc3)OC\2=O)cc1
inactive: [1] -5.5% | [2] 4.75% | [3] -6.05% | [4] 0.25% | [5] 7.55% | [6] 9.45%

CC(CCNC(=S)S)CC(C)(C)C.[Zn+2] (stereo unspecified)
inactive: [1] 9.75% | [2] 15.1% | [3] -7.55% | [4] -36% | [5] -4.65% | [6] -1%

COc1cc2c(c(OC)c1OC)-c1cccc(=O)cc1C(NC(C)=O)CC2 (stereo unspecified)
inactive: [1] -3.65% | [2] -14.2% | [3] -3.35% | [4] 8.9% | [5] -2.2% | [6] 21.1%

O=C(CN(Cc1ccccc1)Cc1ccccc1)C(O)C1OC(c2ccccc2)OCC1O (stereo unspecified)
inactive: [1] 1.45% | [2] -5.55% | [3] -2.3% | [4] -4.5% | [5] -1.65% | [6] -4.1%

COC1(NS(=O)(=O)c2ccc(C)cc2)CC1
inactive: [1] -43.8% | [2] -25.2% | [3] -12.1% | [4] -39.1% | [5] 10.4% | [6] -3.85%

CNC(=O)C1CCCN1C(=O)C(Cl)Cl (stereo unspecified)
inactive: [1] -1.95% | [2] -10.6% | [3] 0.9% | [4] -21.9% | [5] -10.8% | [6] 14.2%
